# Laboratory results published in PubChem BioAssay (EPA / NIEHS).
# “And” between values parts separate entries of the source, which are not always exact repeats. Equal entries are not always repeated. A structure can be active in one record and inactive in another. The source made the active and inactive calls. How the source made its calls: active means hit-call score of the fitted dose curve at least 0.9, where 1 is the maximum; inactive means score below 0.9.
# Experiment: ATG_GRE_CIS: Attagene CIS-FACTORIAL HepG2 Assay for human Glucocorticoid Response Elements (GRE) (AID 2282947)
# Conditions: HepG2 GRE cis-reporter, Attagene multiplex mRNA; actives raise or lower the signal
# Method in brief: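 Multiplexed cis-reporter mRNA induction, HepG2, 24 h post-dose. RT-PCR, FAM-labelled, HpaI-digested amplicons by CE. Bidirectional fit vs DMSO.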
SMILES,outcome,AC50
CCSC(C)CC1CC(=O)C(C(CC)=NOC/C=C/Cl)=C(O)C1 (configuration not stated),inactive,–
CC(=O)C=C(C)C,inactive,–
CN(C)N=O,inactive,–
CCc1ccccc1N,inactive,–
BrCCBr,inactive,–
C[C@]12CC[C@H](O)CC1=CC[C@@H]1[C@@H]2CC[C@]2(C)C(=O)CC[C@@H]12,inactive,–
O=Cc1cccc(Oc2ccccc2)c1,inactive,–
O=CC=O,inactive,–
CCC[CH2][Sn]([CH2]CCC)([CH2]CCC)[O]C(=O)c1ccccc1,inactive,–
O=[N+]([O-])c1ccc2c3c(cccc13)CC2,inactive,–
C[C@H]1O[C@@H](O[C@H]2[C@@H](O)C[C@H](O[C@H]3[C@@H](O)C[C@H](O[C@H]4CC[C@@]5(C)[C@H](CC[C@@H]6[C@@H]5CC[C@]5(C)[C@@H](C7=CC(=O)OC7)CC[C@]65O)C4)O[C@@H]3C)O[C@@H]2C)C[C@H](O)[C@@H]1O,–,0.123 µM (active)
O=C/C=C/c1ccccc1,inactive,–
Clc1ccc(C2(Cn3cncn3)CC(Br)CO2)c(Cl)c1 (configuration not stated),inactive,–
Clc1ccc(COC(Cn2ccnc2)c2ccc(Cl)cc2Cl)cc1 (configuration not stated),inactive,–
CCCCCCCCC(=O)NCc1ccc(O)c(OC)c1,inactive,–
Nc1ccc(-c2ccc(N)c(Cl)c2)cc1Cl,inactive,–

SMILES,outcome,AC50
CCC1(c2ccc(N)cc2)CCC(=O)NC1=O (configuration not stated),inactive,–
Oc1ccc(-c2ccccc2)cc1,inactive,–
CCCCCCCCCl,inactive,–
CC(=O)[O][Hg][c]1ccccc1,–,3.71 µM (active)
CC(C)(c1ccccc1)c1ccc(O)c(C(C)(C)c2ccccc2)c1,inactive,–
COC[C@H](C)N(C(=O)CCl)c1c(C)csc1C,inactive,–
CC(=[OH+])/C=C(/C)[O-].CC(=[OH+])/C=C(/C)[O-].CC(=[OH+])/C=C(/C)[O-].[Fe],inactive,–
CCCCCCCCc1ccc(O)cc1,inactive,–
Cc1ccc2ccccc2c1C,inactive,–
O=S(=O)(c1ccc(Cl)cc1)c1ccc(Cl)cc1,inactive,–
CC(C)(C)c1cc(O)ccc1O,inactive,–
COC(=O)Cc1ccccc1,inactive,–
COC(=O)c1sccc1S(=O)(=O)NC(=O)Nc1nc(C)nc(OC)n1,inactive,–
N#CCCO,inactive,–
C[C@]12CCC(=O)C[C@@H]1CC[C@@H]1[C@@H]2CC[C@]2(C)[C@@H](O)CC[C@@H]12,inactive,–
CCc1ccccc1C,inactive,–

# Experiment: ATG_ISRE_CIS: Attagene CIS-FACTORIAL HepG2 Assay for human Interferon Regulatory Factor 1 (IRF1) binding to an Interferon-Stimulated Response Element (ISRE) (AID 2282948)
# Conditions: HepG2 ISRE cis-reporter (Attagene), mRNA transcription readout; actives raise or lower the signal
# Method in brief: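 Signal reflects induction or loss of ISRE-linked reporter mRNA in transiently transfected HepG2 cells after a 24 h treatment, detected by fluorescent RT-PCR fragments on capillary electrophoresis and normalised to DMSO.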
SMILES,AC50,outcome
COc1cc(-c2ccc(N)c(OC)c2)ccc1N,53.6 µM (active),inactive
CCSC(C)CC1CC(=O)C(C(CC)=NOC/C=C/Cl)=C(O)C1 (configuration not stated),–,inactive
CC(=O)C=C(C)C,–,inactive
CCC(=O)c1ccccc1,–,inactive
CN(C)N=O,–,inactive
CCc1ccccc1N,–,inactive
BrCCBr,–,inactive
C[C@]12CC[C@H](O)CC1=CC[C@@H]1[C@@H]2CC[C@]2(C)C(=O)CC[C@@H]12,–,inactive
Nc1cccc2ccccc12,–,inactive
O=Cc1cccc(Oc2ccccc2)c1,–,inactive
O=CC=O,–,inactive
CCC[CH2][Sn]([CH2]CCC)([CH2]CCC)[O]C(=O)c1ccccc1,–,inactive
O=[N+]([O-])c1ccc2c3c(cccc13)CC2,–,inactive
C[C@H]1O[C@@H](O[C@H]2[C@@H](O)C[C@H](O[C@H]3[C@@H](O)C[C@H](O[C@H]4CC[C@@]5(C)[C@H](CC[C@@H]6[C@@H]5CC[C@]5(C)[C@@H](C7=CC(=O)OC7)CC[C@]65O)C4)O[C@@H]3C)O[C@@H]2C)C[C@H](O)[C@@H]1O,0.254 µM (active),–
O=C/C=C/c1ccccc1,–,inactive
Clc1ccc(C2(Cn3cncn3)CC(Br)CO2)c(Cl)c1 (configuration not stated),–,inactive
Clc1ccc(COC(Cn2ccnc2)c2ccc(Cl)cc2Cl)cc1 (configuration not stated),–,inactive
CCCCCCCCC(=O)NCc1ccc(O)c(OC)c1,–,inactive
Nc1ccc(-c2ccc(N)c(Cl)c2)cc1Cl,–,inactive
CCC1(c2ccc(N)cc2)CCC(=O)NC1=O (configuration not stated),–,inactive

SMILES,AC50,outcome
Oc1ccc(-c2ccccc2)cc1,179 µM (active),–
CCCCCCCCCl,–,inactive
CC(=O)[O][Hg][c]1ccccc1,–,inactive
O=C(O)C(Cl)(Cl)Cl,–,inactive
CC(C)(c1ccccc1)c1ccc(O)c(C(C)(C)c2ccccc2)c1,–,inactive
COC[C@H](C)N(C(=O)CCl)c1c(C)csc1C,–,inactive
CC(=[OH+])/C=C(/C)[O-].CC(=[OH+])/C=C(/C)[O-].CC(=[OH+])/C=C(/C)[O-].[Fe],–,inactive
CCCCCCCCc1ccc(O)cc1,–,inactive
C[C@H]1CCCC(=O)CCC/C=C/c2cc(O)cc(O)c2C(=O)O1,16.8 µM (active),–
O=C(O)C(F)(F)C(F)(F)C(F)(F)C(F)(F)C(F)(F)C(F)(F)C(F)(F)C(F)(F)C(F)(F)C(F)(F)F,44.5 µM (active) and 20.1 µM (active),–
Cc1ccc2ccccc2c1C,–,inactive
O=S(=O)(c1ccc(Cl)cc1)c1ccc(Cl)cc1,–,inactive
CC(C)(C)c1cc(O)ccc1O,–,inactive
COC(=O)Cc1ccccc1,–,inactive
COC(=O)c1sccc1S(=O)(=O)NC(=O)Nc1nc(C)nc(OC)n1,–,inactive
O=C(O)C(F)(F)C(F)(F)C(F)(F)C(F)(F)C(F)(F)C(F)(F)F,–,inactive
N#CCCO,–,inactive
C[C@]12CCC(=O)C[C@@H]1CC[C@@H]1[C@@H]2CC[C@]2(C)[C@@H](O)CC[C@@H]12,–,inactive
CCc1ccccc1C,–,inactive
